# Assay outcomes: PubChem, National Center for Advancing Translational Sciences (NCATS)
# Compounds with a hit are over-represented: about 1.5% of the library has one in this group of screens.
# WRN helicase inh-1: qHTS for Inhibitors of WRN Helicase. Bifunctional 3'-5' exonuclease/ATP-dependent helicase WRN (Homo sapiens), Q14191. WRN helicase unwinding, fluorescent forked duplex, kinetic. Potency, µM (highest dose often 114 µM), hits mostly inhibitors. 360,000 compounds, 0.46% hits. AID 651768, 2012; note: nearly all actives have a fitted effect of over 55% in size
#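 Screening of the MLSMR collection measured strand separation of a quenched forked DNA duplex (100 nM) by 20 nM WRN with 2 mM ATP, all final. Compounds were preincubated with enzyme 15 min at room temperature.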
# PI5P4Ka inh: qHTS for Inhibitors of phosphatidylinositol 5-phosphate 4-kinase (PI5P4K); AID 652105, 2013; max response, %; 330,000 compounds, 1.2% hits; Phosphatidylinositol 5-phosphate 4-kinase type-2 alpha (Homo sapiens), P48426; PI5P4Kalpha enzyme, ADP-Glo luminescence, 60 min; active compounds read low; active = max response of -50% or lower; inconclusive = between -30% and -50%; inactive = -30% or higher; note: value at the top dose of about 77 µM
# Target sequence (P48426 whole entry, looked up): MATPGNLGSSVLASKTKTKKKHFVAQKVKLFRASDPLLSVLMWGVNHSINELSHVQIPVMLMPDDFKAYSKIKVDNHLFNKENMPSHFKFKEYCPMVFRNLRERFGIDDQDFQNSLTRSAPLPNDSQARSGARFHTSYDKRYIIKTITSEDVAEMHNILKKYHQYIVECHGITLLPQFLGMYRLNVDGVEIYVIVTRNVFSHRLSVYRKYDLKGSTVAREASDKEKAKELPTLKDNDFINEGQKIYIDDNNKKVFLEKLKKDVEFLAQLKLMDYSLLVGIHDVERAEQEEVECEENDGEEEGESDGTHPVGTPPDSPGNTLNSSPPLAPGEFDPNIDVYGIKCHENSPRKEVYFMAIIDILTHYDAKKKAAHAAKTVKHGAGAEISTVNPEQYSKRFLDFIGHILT
#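 PI5P4Kalpha ADP-Glo assay; 5 microM ATP final; 60 min RT reaction; HEPES pH 7.4/EGTA/CHAPS, 5% DMSO; controls lacking substrate or enzyme; luminescent end-point.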
# TDP1 inh: qHTS Assay for Inhibitors of Tyrosyl-DNA Phosphodiesterase (TDP1). Tyrosyl-DNA phosphodiesterase 1 (Homo sapiens), Q9NUW8. recombinant TDP1, AlphaScreen DNA substrate cleavage. Potency, µM (series often up to 130 µM), most hits filed as inhibitors. 350,000 compounds, 0.28% hits. AID 485290, 2010; note: nearly all actives have a fitted effect of over 40% in size
#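 E. coli-derived human Tdp1, 1 nM final. Cpd preinc 15 min RT; substrate 15 nM final, 5 min RT; AS bead mix 10 ug/ml final, 10 min RT. Signal loss = tyrosine-FITC cleavage. No-enzyme wells = max signal.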
# FEN1 inh: qHTS Assay for the Inhibitors of Human Flap endonuclease 1 (FEN1); P39748; Potency, µM (titrated, usually from 114 µM), most hits filed as inhibitors; 390,000 compounds, 0.35% hits; Recombinant FEN1 flap cleavage, fluorescence, 15 min; AID 588795, 2011; note: nearly all actives have a fitted effect of over 65% in size
# Target sequence (P39748 whole entry, looked up): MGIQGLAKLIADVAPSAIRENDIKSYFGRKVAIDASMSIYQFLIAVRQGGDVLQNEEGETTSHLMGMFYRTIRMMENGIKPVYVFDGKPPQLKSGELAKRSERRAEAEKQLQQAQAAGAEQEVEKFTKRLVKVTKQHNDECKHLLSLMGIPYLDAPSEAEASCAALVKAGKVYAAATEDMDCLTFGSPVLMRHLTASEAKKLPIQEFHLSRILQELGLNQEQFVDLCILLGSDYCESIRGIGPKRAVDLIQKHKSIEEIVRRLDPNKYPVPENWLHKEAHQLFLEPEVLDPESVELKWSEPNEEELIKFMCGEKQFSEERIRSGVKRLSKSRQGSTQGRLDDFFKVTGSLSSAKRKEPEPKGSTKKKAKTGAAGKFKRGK
#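 FEN1 at 10 nM, compound pretreatment for 15 min (room temperature), 50 nM final substrate to initiate; endpoint reads at 0 and 15 min; DMSO-only plates used as vehicle background.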
# Tb PGK inh: qHTS Assay to Find Inhibitors of Phosphoglycerate Kinase | AID 602233, 2012 | Potency, µM (doses to about 57.5 µM), actives largely listed as inhibitors | PGK/GAPDH coupled, Kinase-Glo luminescence, 60 min | Phosphoglycerate kinase, glycosomal (Trypanosoma brucei brucei), P07378 | 380,000 compounds, 0.043% hits; note: nearly all actives have a fitted effect of over 60% in size
#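 Recombinant glycosomal PGK reaction used 1,3-bisphosphoglycerate generated in-well by GAPDH (100nM final) in 100mM TEA pH 7.6, 5mM MgCl2, 0.01% Tween-20. After 60 minutes at room temperature, ATP was read by Kinase-Glo Plus luminescence end-point.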
# Tb PFK inh: qHTS Assay to Find Inhibitors of T. brucei phosphofructokinase; ATP-dependent 6-phosphofructokinase (Trypanosoma brucei brucei), O15648; T. brucei PFK, ADP-Glo luminescence; Potency, µM (titrated, usually from 57.5 µM), most hits filed as inhibitors; 330,000 compounds, 0.17% hits; note: nearly all actives have a fitted effect of over 60% in size
#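 1.25 nM PFK with 0.5 mM F6P and 0.1 mM ATP in 0.1 M TEA pH 8.0, 5 mM MgCl2, incubated 45 min at room temperature; ADP measured by ADP-Glo luminescence; compounds titrated up to 57 uM.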
# WRN helicase inh-2: qHTS for Inhibitors of WRN Helicase: Confirmatory Assay for Cherry-picked Compounds | shares compounds with WRN helicase inh-1 | Potency, µM (series often up to 57.1 µM), actives largely listed as inhibitors | WRN helicase DNA unwinding, fluorescence kinetic | 610 compounds, 63% hits; note: nearly all actives have a fitted effect of over 65% in size
# TO DNA binding: qHTS for Inhibitors of WRN Helicase: Thiazole Orange DNA Binding Counterscreen | 610 compounds, 10% hits | AID 720499, 2013 | Potency, µM (highest dose often 57.1 µM), most hits filed as inhibitors | thiazole orange DNA binding displacement, fluorescence | shares compounds with WRN helicase inh-1;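 note: drop in dye fluorescence marks compound binding to DNA; nearly all actives have a fitted effect of over 60% in size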
# BLM helicase inh: qHTS for Inhibitors of WRN Helicase: BLM Helicase Counterscreen for WRN Inhibitors; Recombinant BLM helicase DNA unwinding, red fluorescence; shares compounds with WRN helicase inh-1; 610 compounds, 60% hits; Potency, µM (series often up to 57.1 µM), usual class: inhibitors; note: nearly all actives have a fitted effect of over 60% in size
# A number is an active result; . = inactive; ? = inconclusive; / = not tested or not shown; ! = not confirmed by another sample; [ ] = dose if it differs, or a comment. Unless noted, calls come from the whole dose curve; as a rule, active = well fitted curve in the direction sought with a large enough effect; inconclusive = small, poorly fitted or top-dose-only effect, or another doubt; inactive = no such curve, though single readings can be large; an effect the other way counts as inactive or inconclusive.
SMILES,WRN helicase inh-1,PI5P4Ka inh,TDP1 inh,FEN1 inh,Tb PGK inh,Tb PFK inh,WRN helicase inh-2,TO DNA binding,BLM helicase inh
COc1cc(/C=C2\SC(=S)N(NC(=O)c3cccc(O)c3)C2=O)ccc1O,32µM,.,/,?,.,.,22µM,3.8µM,22µM
CCn1c(C)c(C2=CCN(S(=O)(=O)c3ccc(C)cc3)CC2)c2ccccc21,?,.,.,.,.,.,?,.,?
Cc1cccc(C(=O)Oc2ccc(/C=N/NC(=O)c3cc(O)cc(O)c3)cc2)c1,35µM,-77,/,?,?,.,22µM,?,14µM
Cc1nn(CC(=O)Nc2ccc3c(c2)OCO3)c(C)c1Cl,.,.,.,.,.,.,/,/,/
CCOC(=O)C(C)N1C(=O)S/C(=C\c2ccc(-c3ccccc3C(=O)O)o2)C1=O (centres undefined),25µM,?,/,32µM,/,.,15µM,.,22µM
CCOc1ccc(NC(=O)CSc2nnc3c(n2)[nH]c2ccc(S(=O)(=O)N(C)C)cc23)cc1,/,/,/,.,/,/,/,/,/
COc1cc(-c2nnc(COC(=O)c3cc(C)no3)o2)cc(OC)c1OC,.,.,.,.,.,.,/,/,/
COc1ccc(C2Nc3ccccc3C(=O)N2Cc2ccco2)cc1COc1ccc(N)cc1 (centres undefined),/,/,.,/,/,/,11µM,?,3µM
CCCCC#CC1C=CC(Oc2cc(OC)c(OC)c(OC)c2)C(COC(=O)OCC)O1 (centres undefined),/,/,.[21 µM],/,/,/,/,/,/
O=C1OC(c2ccc3ccccc3c2O)(c2ccc3ccccc3c2O)c2ccccc21,?,-79,/,?,.,/,?,24µM,.
COc1cc(/C=N/N=C2/SCC(=O)N2c2ccc(O)cc2)ccc1O,79µM,-50,.,.,.,.,.,.,.
Cc1cc(Cl)c(OCCOCCN2CCCCC2)c(Br)c1,?,.,.,.,.,.,.,.,.
CC1CCN(C(=O)CN2c3ccc(Br)cc3-c3ccccc3S2(=O)=O)CC1,/,/,.,.,.,/,/,/,/
Cc1cccc(C(=O)N=c2c(C#N)cc3c(=O)n4cccc(C)c4nc3n2Cc2ccco2)c1,25µM!,-93,16µM,.,.,.,24µM,.,?
N=C1S/C(=C\c2ccco2)C(=O)N1c1ccc2c(c1)OCO2,?,?,.,.,.,.,?,.,19µM
COc1cc(/C=C2\SC(=Nc3cccnc3)NC2=O)cc(OC)c1OC,13µM,-89,.,.,.,.,.,.,.
COc1cc(N)c(NC(=O)/C=C/c2nc3cc(OC)c(OC)cc3[nH]2)cc1OC,/,/,/,.,/,/,/,/,/
CN(CCCS(=O)(=O)[O-])c1ccc(/C=C/c2ccc3ccccc3[n+]2C)cc1,.,.,/,.,/,.,/,/,/
O=C(COC(=O)c1ccco1)Nc1ccc([N+](=O)[O-])cc1Cl,.,.,.,.,.,.,/,/,/
CCc1ccc2c(c1)C(NC(C)=O)C(=O)N2CCN1CCOCC1 (centres undefined),45µM,.,/,?,?,.,?,.,19µM
O=C1c2cccc3cccc(c23)C(=O)N1c1cccnc1,.,/,.,.,/,.,/,/,/
O=C1c2cccc3cccc(c23)C(=O)N1CC1CCN(CC(O)COc2ccc3ccccc3c2)CC1 (centres undefined),.,.,.,.,.,.,/,/,/
O=C(NC1CC1)c1cc(-c2ccco2)nc2ccccc12,20µM,-101,4.5µM,?,?,.,6.1µM,?,0.96µM
O=S(=O)(Nc1cc(Sc2ncn[nH]2)c(O)c2ccccc12)c1ccccc1,35µM,-90,.,20µM,.,?,?,.,?
CC1(C)Cc2c(C#N)c(N3CCN(C(=O)c4ccccc4Cl)CC3)nc(-c3ccco3)c2CS1,35µM,-85,.,.,.,.,.,.,?
SMILES,WRN helicase inh-1,PI5P4Ka inh,TDP1 inh,FEN1 inh,Tb PGK inh,Tb PFK inh,WRN helicase inh-2,TO DNA binding,BLM helicase inh
Cc1c(C(=O)O)cccc1-c1ccc(C=O)o1,.,.,.,.,.,.,/,/,/
N#C/C(=C\c1ccc(-c2ccc(C(=O)O)cc2)o1)c1nc2ccccc2[nH]1,?,?,.[12.3 µM],45µM,.,.,19µM,.,24µM
CCc1ccc(C2C(C#N)=C(N)SC(N)=C2C#N)cc1,.,/,.,.,/,.,/,/,/
Cc1ccc(C)n1-c1sc2c(c1C(=O)O)CCCC2,?,.,/,.,.,.,14µM,.,15µM
COc1ccccc1/C=N/NC(=O)c1ccc(NC(=O)c2cccc([N+](=O)[O-])c2)cc1,/,/,.,/,/,.,/,/,/
N#C/C(=C\c1ccc(-c2ccc(Cl)c(C(=O)O)c2)o1)c1nc2ccccc2[nH]1,/,/,/,.,?,.,19µM,?,14µM
CN(C)C(=O)c1ccc(/C=C/c2ccnc3ccccc23)cc1,/,/,/,.,/,/,/,/,/
CN(C)c1ccc(/C=C/c2ccc3ccccc3[n+]2C)cc1,40µM,?,.,40µM,.,.,24µM,27µM,27µM
NC(=O)c1ccc(NC(=O)COC(=O)/C=C/c2ccc(Br)o2)cc1,32µM,-58,5.6µM,.,?,?,?,.,17µM
CCOc1ncccc1C(=O)NNC(=O)c1cccc(S(=O)(=O)Nc2ccc(OC)cc2)c1,?,.,.,.,.,.,.,.,.
O=[N+]([O-])c1cc2c(c3cccnc13)COCO2,?,-56,/,.,.,/,?,.,15µM
COc1cc2sc3ccc(C#Cc4ccccn4)cc3c(=O)c2cc1OC,.,.,/,.,.,/,/,/,/
CC(C)C[C@H](NC(=O)[C@@H]1CCC(=O)N1)C(=O)N[C@@H](Cc1ccc(O)cc1)C(=O)N[C@@H](CCC(=O)O)C(=O)N[C@@H](CC(N)=O)C(=O)N[C@@H](CCCCN)C(=O)N1CCC[C@H]1C(=O)N[C@@H](CCCN=C(N)N)C(=O)N[C@@H](CCCN=C(N)N)C(=O)N1CCC[C@H]1C(=O)N[C@@H](Cc1ccc(O)cc1)C(=O)O,/,/,.,/,/,/,/,/,/
Cc1ccc(NC(=O)COCC(=O)Nc2ccc(C)cc2)cc1,.,.,/,.,.,.,/,/,/
CCCN1C(=O)/C(=C/C=C2\N(CC)c3ccccc3C2(C)C)SC1=S,19µM,.,.,?,.,.,22µM,.,22µM
